Source: the supplement of paper PMC7156485
± gives the standard deviation of the averaged measurements.

Tests used:
Conditions in all cases: concentration: 10 µM; 24 h
HCC1569 [1] = assay: cell number relative to DMSO (% of DMSO); higher = more cells (less growth inhibition / toxicity)
Method in brief: (§1)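 H1.0 nuclear intensity or cell number is expressed as percent of the plate control, with the median of replicates taken. HCC1569 and TDF cells were treated with compounds at 10 µM for 24 h at 37 °C, in triplicate, then fixed and immunostained for H1.0 with DAPI as a nuclear stain. HCC1569 values were smoothed to correct for positional effects.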

TDF [2] = assay: as above
Method in brief: as §1

TDF [3] = assay: H1.0 immunofluorescence intensity relative to DMSO (% of DMSO); higher = stronger H1.0 induction, active = 120 or more
Method in brief: as §1

HCC1569 [4] = assay: H1.0 immunofluorescence intensity relative to DMSO (% of DMSO); higher = stronger H1.0 induction, active = 140 or more
Method in brief: as §1
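For H1.0 immunofluorescence intensity relative to DMSO in this document: TDF is a line of transformed human dermal fibroblasts of mesenchymal origin.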
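For cell number relative to DMSO in this document: TDF denotes transformed human dermal fibroblasts of mesenchymal origin.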

For `CN(C)CCCN1c2ccccc2Sc2ccc(Cl)cc21.Cl` [Chlorpromazine hydrochloride], the cell number (HCC1569 [1]) was 88.5, the cell number (TDF [2]) was 64.4 and the H1.0 immunofluorescence intensity (TDF [3]) was 135 (active). The H1.0 immunofluorescence intensity (HCC1569 [4]) was 144 (active).

For `CCCCCC=CCC=CCCCCCCCC(=O)NCC(=O)O` [N-Linoleoylglycine], the cell number (HCC1569 [1]) was 105, the cell number (TDF [2]) was 101 and the H1.0 immunofluorescence intensity (TDF [3]) was 96.8 (inactive). For the same compound, the H1.0 immunofluorescence intensity (HCC1569 [4]) was 103 (inactive).

With `CN1CCN(CC(=O)N2c3ccccc3C(=O)Nc3cccnc32)CC1.Cl.Cl` [Pirenzepine.2HCl] the cell number (HCC1569 [1]) was 101, the cell number (TDF [2]) was 106 and the H1.0 immunofluorescence intensity (TDF [3]) was 90.5 (inactive). For the same compound, the H1.0 immunofluorescence intensity (HCC1569 [4]) was 106 (inactive).

In the case of `CC(=O)NC(CSCC=C(C)CCC=C(C)CCC=C(C)C)C(=O)O` (configuration not stated) [Acetyl-farnesyl-cysteine], the cell number (HCC1569 [1]) is reported as 100, the cell number (TDF [2]) is reported as 104 and the H1.0 immunofluorescence intensity (TDF [3]) is reported as 97.2 (inactive). The H1.0 immunofluorescence intensity (HCC1569 [4]) was 96.3 (inactive).

`CNC(=O)c1cc(Oc2ccc(NC(=O)Nc3ccc(Cl)c(C(F)(F)F)c3)cc2)ccn1` [Sorafenib] was tested, and the cell number (HCC1569 [1]) was 45.9, the cell number (TDF [2]) was 21.5 and the H1.0 immunofluorescence intensity (TDF [3]) was 108 (inactive). The H1.0 immunofluorescence intensity (HCC1569 [4]) was 68.6 (inactive).

With `Fc1ccc(C2CCNCC2COc2ccc3c(c2)OCO3)cc1` (configuration not stated) [Paroxetine] the cell number (HCC1569 [1]) was 97.7, the cell number (TDF [2]) was 99.3 and the H1.0 immunofluorescence intensity (TDF [3]) was 99.1 (inactive). The H1.0 immunofluorescence intensity (HCC1569 [4]) was 114 (inactive).

`Clc1ccc(C(Cn2ccnc2)OCc2csc3c(Cl)cccc23)c(Cl)c1.O=[N+]([O-])O` (configuration not stated) was tested, and the cell number (HCC1569 [1]) was 88.9, the cell number (TDF [2]) was 100 and the H1.0 immunofluorescence intensity (TDF [3]) was 96.8 (inactive). The H1.0 immunofluorescence intensity (HCC1569 [4]) was 119 (inactive).

With `CC(Cc1ccccc1)(NC(=O)CN)c1ccccc1.Cl` (configuration not stated) the cell number (HCC1569 [1]) was 97.7, the cell number (TDF [2]) was 107 and the H1.0 immunofluorescence intensity (TDF [3]) was 103 (inactive). The H1.0 immunofluorescence intensity (HCC1569 [4]) was 91.3 (inactive).

`Oc1ccc(O)cc1` [Hydroquinone] was tested, and the cell number (HCC1569 [1]) was 74.9 ± 1.1, the cell number (TDF [2]) was 76.8 ± 3.5 and the H1.0 immunofluorescence intensity (TDF [3]) was 97.3 (inactive). For the same compound, the H1.0 immunofluorescence intensity (HCC1569 [4]) was 118 (inactive).

With `COc1ccc(C2CC(=O)c3c(O)cc(OC4OC(CO)C(O)C(O)C4OC4OC(C)C(O)C(O)C4O)cc3O2)cc1O` (configuration not stated) [Neohesperidin] the cell number (HCC1569 [1]) was 99.8, the cell number (TDF [2]) was 104 and the H1.0 immunofluorescence intensity (TDF [3]) was 107 (inactive). The H1.0 immunofluorescence intensity (HCC1569 [4]) was 96.3 (inactive).

With `O=C1NC(=O)c2c1c(-c1ccccc1)cc1[nH]c3ccc(O)cc3c21` the cell number (HCC1569 [1]) was 59.9, the cell number (TDF [2]) was 51.1 and the H1.0 immunofluorescence intensity (TDF [3]) was 101 (inactive). For the same compound, the H1.0 immunofluorescence intensity (HCC1569 [4]) was 91.4 (inactive).

For `COc1ccc2c(c1OC)C(=O)OC2C1c2c(cc3c(c2OC)OCO3)CCN1C.Cl` (configuration not stated) [Noscapine hydrchloride], the cell number (HCC1569 [1]) was 102, the cell number (TDF [2]) was 93.7 and the H1.0 immunofluorescence intensity (TDF [3]) was 97.1 (inactive). For the same compound, the H1.0 immunofluorescence intensity (HCC1569 [4]) was 96.5 (inactive).

In the case of `O=C(Nc1c(Cl)cncc1Cl)c1ccc(OC(F)F)c(OCC2CC2)c1`, the cell number (HCC1569 [1]) is reported as 99.9, the cell number (TDF [2]) is reported as 92.1 and the H1.0 immunofluorescence intensity (TDF [3]) is reported as 95.6 (inactive). The H1.0 immunofluorescence intensity (HCC1569 [4]) was 101 (inactive).

In the case of `COc1ccnc(CS(=O)c2nc3cc(OC(F)F)ccc3[n-]2)c1OC.O.[Na+]` (configuration not stated), the cell number (HCC1569 [1]) is reported as 104, the cell number (TDF [2]) is reported as 92.8 and the H1.0 immunofluorescence intensity (TDF [3]) is reported as 95.7 (inactive). For the same compound, the H1.0 immunofluorescence intensity (HCC1569 [4]) was 100 (inactive).

For `COCCOC(=O)C1=C(C)NC(C)=C(C(=O)OCC=Cc2ccccc2)C1c1cccc([N+](=O)[O-])c1` (configuration not stated) [Cilnidipine], the cell number (HCC1569 [1]) was 104, the cell number (TDF [2]) was 108 and the H1.0 immunofluorescence intensity (TDF [3]) was 90.2 (inactive). For the same compound, the H1.0 immunofluorescence intensity (HCC1569 [4]) was 111 (inactive).

`O=C(CCc1ccc(O)cc1)c1c(O)cc(O)cc1O` [Phloretin] was tested, and the cell number (HCC1569 [1]) was 97.73 ± 0.41, the cell number (TDF [2]) was 98.5 ± 17 and the H1.0 immunofluorescence intensity (TDF [3]) was 96.1 (inactive). For the same compound, the H1.0 immunofluorescence intensity (HCC1569 [4]) was 107 (inactive).

With `NC(=O)c1cccc(-c2cccc(OC(=O)NC3CCCCC3)c2)c1` the cell number (HCC1569 [1]) was 97.3, the cell number (TDF [2]) was 97.5 and the H1.0 immunofluorescence intensity (TDF [3]) was 105 (inactive). For the same compound, the H1.0 immunofluorescence intensity (HCC1569 [4]) was 124 (inactive).

With `CC12CC3CC(C)(C1)CC(N)(C3)C2.Cl` [Memantine hydrochloride] the cell number (HCC1569 [1]) was 106, the cell number (TDF [2]) was 96 and the H1.0 immunofluorescence intensity (TDF [3]) was 101 (inactive). For the same compound, the H1.0 immunofluorescence intensity (HCC1569 [4]) was 98.3 (inactive).

For `Cn1cnc2c(NCc3ccccc3)nc(NCCO)nc21`, the cell number (HCC1569 [1]) was 94.5, the cell number (TDF [2]) was 107 and the H1.0 immunofluorescence intensity (TDF [3]) was 103 (inactive). For the same compound, the H1.0 immunofluorescence intensity (HCC1569 [4]) was 107 (inactive).

`CC1CN(c2c(F)c(N)c3c(=O)c(C(=O)O)cn(C4CC4)c3c2F)CC(C)N1` (configuration not stated) [Sparfloxacin] was tested, and the cell number (HCC1569 [1]) was 104, the cell number (TDF [2]) was 103 and the H1.0 immunofluorescence intensity (TDF [3]) was 95.6 (inactive). The H1.0 immunofluorescence intensity (HCC1569 [4]) was 106 (inactive).

With `CC1OC(OCC2OC(Oc3c(-c4ccc(O)c(O)c4)oc4cc(O)cc(O)c4c3=O)C(O)C(O)C2O)C(O)C(O)C1O` (configuration not stated) [Rutin] the cell number (HCC1569 [1]) was 107, the cell number (TDF [2]) was 102 and the H1.0 immunofluorescence intensity (TDF [3]) was 91.6 (inactive). The H1.0 immunofluorescence intensity (HCC1569 [4]) was 88 (inactive).

`O=C(Nc1cccc2c(=O)cc(-c3nn[nH]n3)oc12)c1ccc(OCCCCc2ccccc2)cc1` [Pranlukast] was tested, and the cell number (HCC1569 [1]) was 101, the cell number (TDF [2]) was 110 and the H1.0 immunofluorescence intensity (TDF [3]) was 101 (inactive). The H1.0 immunofluorescence intensity (HCC1569 [4]) was 109 (inactive).

`OCC1OC(Oc2ccc(O)cc2)C(O)C(O)C1O` (configuration not stated) [Arbutin] was tested, and the cell number (HCC1569 [1]) was 99.6, the cell number (TDF [2]) was 101 and the H1.0 immunofluorescence intensity (TDF [3]) was 102 (inactive). The H1.0 immunofluorescence intensity (HCC1569 [4]) was 92.1 (inactive).
